Screening data from PubChem.
D1 antag: Antagonist of Human D 1 Dopamine Receptor: qHTS | D(1A) dopamine receptor (Homo sapiens), P21728 | HEK293 TREx D1 cells, calcium flux, dopamine EC80; active compounds read low | activity change, negative = inhibition, % at 10 µM | 360,000 compounds, 3.2% hits; in the data active means activity change below about -30%
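Calcium flux readout: force-coupled, inducible Hek293 Trex D1 line, cells induced overnight at 30 C with tetracycline, dye-loaded 30–90 min at RT. Antagonism scored against EC80 dopamine challenge given 180 s after compound.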
D1 potentiator: Potentiators of Human D1 Dopamine Receptor: qHTS | D(1A) dopamine receptor (Homo sapiens), P21728 | HEK293 TREx D1 cells, calcium flux, dopamine EC20 potentiation | potentiation, % at 10 µM | 360,000 compounds, 0.036% hits; in the data active means potentiation above about 30%
TRHR enhancer-1: qHTS for Small Molecule Agonists and Allosteric Enhancers of Human TRH Receptor: Primary Screen for Enhancers; AID 493056, 2011; Thyrotropin-releasing hormone receptor (Homo sapiens), P34981; TRHR cells, fluo-8 calcium fluorescence, EC20 TRH enhancement; enhancement, % at 2 µM; 360,000 compounds, 0.66% hits; in the data active means enhancement above about 30%
Target sequence (P34981 whole entry, looked up): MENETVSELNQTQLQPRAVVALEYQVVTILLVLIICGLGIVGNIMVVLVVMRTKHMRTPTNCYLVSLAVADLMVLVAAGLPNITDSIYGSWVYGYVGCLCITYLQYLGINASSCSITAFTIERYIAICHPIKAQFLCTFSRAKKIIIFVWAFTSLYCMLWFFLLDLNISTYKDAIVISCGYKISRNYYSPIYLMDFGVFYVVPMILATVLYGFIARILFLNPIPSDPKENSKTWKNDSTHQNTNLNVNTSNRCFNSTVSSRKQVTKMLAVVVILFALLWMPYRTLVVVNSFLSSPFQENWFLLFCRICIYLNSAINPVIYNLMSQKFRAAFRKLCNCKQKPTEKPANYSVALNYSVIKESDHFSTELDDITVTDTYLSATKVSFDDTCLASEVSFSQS
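TRHR-expressing cells loaded with fluo-8 calcium dye were read kinetically (ex 480/em 530) during compound addition, then stimulated with an EC20 of TRH (10 nM final). Enhancement of the Gq-mediated intracellular calcium response was scored.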
TRHR agonist-1: qHTS for Small Molecule Agonists and Allosteric Enhancers of Human TRH Receptor: Primary Screen for Agonists. 360,000 compounds, 0.18% hits. TRHR cells, calcium flux fluo-8, FDSS agonist mode. AID 493084, 2011. activation, % at 2 µM. Thyrotropin-releasing hormone receptor (Homo sapiens), P34981; in the data active means activation above about 30%
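TRHR-expressing cells loaded with fluo-8 calcium dye; 23 nL library compound pin-transferred, kinetic FDSS fluorescence (Ex 480/Em 530) recorded about 180 s for agonist-induced calcium release, before a 10 nM TRH EC20 addition for potentiator mode.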
D1 ag: Allosteric Agonists of the Human D1 Dopamine Receptor: qHTS. D(1A) dopamine receptor (Homo sapiens), P21728. HEK293 T-REx D1 cells, calcium flux, agonist mode. activation, % at 2 µM. 360,000 compounds, 1% hits. AID 504660, 2011; in the data active means activation above about 30%
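Tetracycline-induced HEK293 TREx D1 cells, force-coupled to calcium signalling, were dye-loaded with a no-wash calcium kit. Compound was pin-added after a 10 s baseline. Fluorescence was read kinetically at 1 cycle/s for 180 s, with calcium rises flagged as agonism.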
TRHR enhancer-2: qHTS for Small Molecule Agonists and Allosteric Enhancers of Human TRH Receptor: Confirmation Screen for Enhancers; shares compounds with TRHR enhancer-1; TRH receptor cell assay, enhancer confirmation qHTS; activity change, negative = inhibition, % at 46.1 µM; 970 tested, under 10 active;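 further: compound effect scored on response to added TRH at EC20 of 10 nM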
TRHR agonist-2: qHTS for Small Molecule Agonists and Allosteric Enhancers of Human TRH Receptor: Confirmation Screen for Agonists. 970 compounds, 8% hits. shares compounds with TRHR enhancer-1. TRHR-expressing cells, agonist activation read-out. AID 493078, 2011. Potency, µM (series often up to 46.1 µM), actives largely listed as activators; further: nearly all actives have a fitted effect of over 75% in size
Numbers stand for hits; . = inactive; ? = inconclusive; / = no result shown. Rows were chosen to be rich in hits. Some 4.7% of all compounds tested hit in one or more screens of this group. Unless noted, the call rests on the fitted dose curve; in most records, active means well fitted curve in the direction sought with a large enough effect; inconclusive means small, poorly fitted or top-dose-only effect, or another doubt; inactive means no such curve, though single readings can be large; an effect the other way counts as inactive or inconclusive.

SMILES | D1 antag | D1 potentiator | TRHR enhancer-1 | TRHR agonist-1 | D1 ag | TRHR enhancer-2 | TRHR agonist-2
COc1ccc(N2CCN(CCCNC(=O)c3ccc4nc(Cc5ccccc5)oc4c3)CC2)cc1 | . | . | . | . | . | / | /
CCOc1ccc(/C=C(\C#N)C(=O)Nc2sc3c(c2C(=O)OC)C(C(=O)OC)CC3)cc1OC (stereo not drawn) | . | . | . | . | . | / | /
COc1ccccc1N1C(=O)c2cccc3c(N(C)CCO)ccc(c23)C1=O | . | . | . | 61.0 | 55.8 | . | 20.6µM
CCOC(=O)CSc1ccc2nnc(-c3ccncc3)n2n1 | . | . | 52 | . | . | . | .
CC(C)c1ccccc1NC(=O)COC(=O)COc1ccccc1[N+](=O)[O-] | . | . | . | . | . | / | /
CCC(=O)N1CCN(c2ccc(NC(=O)c3ccc([N+](=O)[O-])o3)cc2)CC1 | . | . | . | . | . | / | /
CCOc1ccc(/C=C2\SC(=S)N(CC(=O)NCCCN3CCOCC3)C2=O)cc1 | . | . | . | . | . | / | /
CC(C)c1ccccc1N=C1SCCN1C1CCS(=O)(=O)C1 (stereo not drawn) | . | . | 69.9 | . | . | . | ?
O=C(COc1ccc(Cl)cc1)NCc1nnc(SCC(=O)Nc2ccccc2F)o1 | . | . | 43.7 | . | . | . | .
O=C(CCCn1c(=S)[nH]c2cc3c(cc2c1=O)OCO3)NCc1ccccc1Cl | . | . | 46.0 | . | . | . | .
CCOC(=O)c1ccccc1NC(=O)CN1CCCN(Cc2cc(C)ccc2C)S1(=O)=O | . | . | . | . | . | / | /
COc1ccc(N2C(=O)c3cccc4c(N(C)CCO)ccc(c34)C2=O)cc1 | . | . | . | 35 | 49 | . | 21µM
Cc1cccc2cc3c(N)c(C(=O)N4CCc5ccccc54)sc3nc12 | . | . | . | 52.6 | 126.4 | ? | 18.4µM
CC1=CC(=C(C#N)c2nc3ccccc3s2)C=C(C)N1CC1CCCO1 (stereo not drawn) | . | . | . | 38.8 | 42.6 | ? | 18.4µM
Cc1cc(C)n2nc(SCC(=O)Nc3ccc(O)cc3)nc2n1 | . | . | . | . | . | / | /
C=CCn1c(SCCCCCC)nc(O)cc1=O | . | . | . | . | . | / | /
O=C(C1CCN(c2nc3ccccc3[nH]2)CC1)N1CCN(c2cccc(Cl)c2)CC1 | . | . | . | . | . | / | /
Cc1ccc(NC(=O)c2c(Nc3ccccc3C)sc(C(=O)c3ccccc3)c2N)cc1 | . | . | . | . | . | / | /
COc1ccc2nc(N=Nc3ccc(N(C)C)cc3)sc2c1 | . | . | 86 | . | . | . | .
Cc1ccc(SCCN2CCN(C)CC2)cc1 | . | . | . | . | . | / | /
O=C(CNS(=O)(=O)c1ccc([N+](=O)[O-])cc1)N/N=C/c1ccc(O)cc1O | . | . | . | . | . | / | /
O=C(CNC(=O)c1ccc(F)cc1)c1ccc(Cl)cc1 | -32.8 | . | 43.4 | . | . | . | .
CN1CCN(NC(=O)NC2CCCCC2)CC1 | -39.0 | . | 41.1 | . | . | . | .
CCN1CCCC(NC(=O)c2cc([N+](=O)[O-])ccc2OC)C1 (stereo not drawn) | . | . | 42 | . | . | . | .
COc1ccccc1C(=O)Oc1ccc2c(c1)O/C(=C\c1ccncc1)C2=O | . | . | . | . | 36 | . | ?
SMILES | D1 antag | D1 potentiator | TRHR enhancer-1 | TRHR agonist-1 | D1 ag | TRHR enhancer-2 | TRHR agonist-2
Cc1ccc2cc3c(NC(=O)C4CCCO4)nn(CC(C)C)c3nc2c1 (stereo not drawn) | / | . | 47.3 | . | . | ? | .
CCc1ccc(C(c2ccccc2)c2c(C)[nH]c3ccccc23)s1 (stereo not drawn) | . | . | . | . | . | / | /
Cc1cc(C)c(Cn2c(=O)n(-c3ccccc3Cl)c(=O)c3c(C)c(C(=O)N(C)C)sc32)c(C)c1 | . | . | . | . | . | / | /
CCOc1ccc(N(Cc2nnc3n2CCCCC3)C(=O)Nc2cccc(C)c2)cc1 | . | . | 58 | . | . | . | .
COc1cccc(NC(=O)c2cnc(SCC(=O)N3CCOCC3)n(C)c2=O)c1 | / | . | . | . | . | / | /
CC(C(=O)c1ccccc1)[n+]1cccc(C(N)=O)c1 (stereo not drawn) | . | . | 41 | . | . | . | .
CCOC(=O)c1cnc(-n2nc(C)cc2C)nc1Nc1ccc(OC)cc1 | . | . | 41.5 | . | . | . | ?
Cc1cccc(-n2ncc3c(N(C)C4CCCCC4)ncnc32)c1 | . | . | 49 | . | . | . | .
Cc1cc2c(s1)c1cnn(Cc3ccc(-c4ccccc4)cc3)c(=O)c1n2C | . | . | . | . | . | / | /
Cc1cccc(N(Cc2ccccc2)C(=O)CSC(C)C(=O)Nc2cc(C)on2)c1 (stereo not drawn) | . | . | . | . | . | / | /
Cn1cc(CN2CCCC(C(=O)Nc3cccc(-c4cc5ccccc5[nH]4)c3)C2)cn1 (stereo not drawn) | . | . | . | . | . | / | /
CC(C)(C)NC(=O)CSc1nc2cccnc2n1C1CCCCC1 | . | . | 51.0 | . | . | . | .
Cc1cc(NC(=O)c2ccc(C)c(C)c2)no1 | . | . | . | . | . | / | /
CCCCC(=O)Nc1nnc(SCc2cc(=O)n3cc(C)ccc3n2)s1 | . | . | . | . | . | / | /
Nc1nc(Nc2cc(F)cc(F)c2)nc(NC2CCCC2)n1 | . | . | . | . | . | / | /
O=C(Cn1c(=O)oc2cc(S(=O)(=O)N3CCCCCC3)ccc21)Nc1cccc(C(F)(F)F)c1 | . | . | . | . | . | / | /
CC1C(=O)CC(c2ccccc2)NC1c1ccccc1 (stereo not drawn) | . | . | 44.9 | . | . | . | .
O=C(N/N=C/c1ccc(OCc2cnc(Cl)s2)cc1)c1ccncc1 | -33 | . | 50 | . | . | . | .
CCOC(=O)c1nn(-c2ccccc2)c(=O)cc1OCC(=O)Nc1cc(C)ccc1OC | . | . | . | . | . | / | /
COc1ccc(NC(=O)CSc2nc3ccc(OC)cc3[nH]2)cc1 | . | . | . | . | . | / | /
O=C(COC(=O)c1c2c(nc3ccccc13)/C(=C/c1cccc([N+](=O)[O-])c1)CCC2)NC1CCS(=O)(=O)C1 (stereo not drawn) | . | . | 42.5 | . | . | . | .
O=C(c1cccn1-c1nnc(N2CCCCC2)s1)N1CCN(c2ccccc2)CC1 | . | . | . | . | . | / | /
CC(=O)Nc1ccc(CN(C)CC2CCCN(CCc3cccc(C(F)(F)F)c3)C2)cc1 (stereo not drawn) | . | . | . | . | . | / | /
N#Cc1nc(Nc2ccc3ccccc3c2)nc(NC2CCCC2)n1 | . | . | . | . | . | / | /
CS(=O)(=O)c1ccc(Cl)c(NC(=O)COC(=O)c2c(Cl)cccc2Cl)c1 | . | . | 41.2 | . | . | . | .
